Data on 58 compounds can be found in PubChem BioAssay AID2685 (National Center for Advancing Translational Sciences (NCATS), 2010).

Molecules are shown by their SMILES. About 2,100 (0.66%) of roughly 320,000 compounds were called active. About 53% were inconclusive and are not listed. Calls follow the shape of the dose curve; as a rule, active = well fitted inhibition curve with a large enough effect in the signal ratio, with a control signal flat (not every such curve was filed as active); inconclusive = small, poorly fitted or top-dose-only effect, or effect the other way, or a change in a side signal; inactive = flat fitted curve, though single readings scatter; the % refers to the signal ratio. The sample as a whole holds a higher share of actives than the screen did.
Potency is read from the fitted curve at half-maximal effect.

The nature of the test: qHTS Assay for Lipid Storage Modulators in Drosophila S3 Cells.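 As to cell number change: cells counted by Cell Tracker Red CMTPX staining in the red channel.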 The settings on record: BODIPY lipid droplet fluorescence, 18-24 h, cells fed with added oleic acid; cell number change: measured here: cell count max response; series mostly up to 46.1 µM. Summed up: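 Laser-scanning cytometry quantifies lipid droplet accumulation (500–530 nm total intensity; droplet/cell object ratio) in oleic acid-fed (400 uM added) Drosophila S3 cells treated with a concentration series. 20 uM Triacsin C defined 100% inhibition.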
Regarding `CCCCn1c(O)c(C(C)=NCCCN(CC)CC)c(=O)[nH]c1=O`, the Potency was 23.1 µM (active) and the cell number change is -0.0737%. The corresponding values for `O=c1c2ccccc2nc(/C=C/c2ccccn2)n1-c1ccccc1` are “inactive” and 5.25%. The corresponding values for `Cn1c(O)c(/C=C2\C=c3ccccc3=NC2=O)c(=O)n(C)c1=O` are “inactive” and 5.41%.

Take `O=C1Nc2ccc(Br)cc2C(c2ccccc2)=NC1O` (configuration not stated): the Potency entry is “inactive” and the cell number change was 22.1%.

For `COC(=O)C1=C(c2ccc(-c3ccccc3)c(F)c2)C[C@@H]2CC[C@H]1N2C(=O)NC1Cc2ccccc2C1`, the Potency was 7.31 µM (active) and the cell number change was -24.5%. Take `C[n+]1c(-c2ccccc2)cc(-c2ccc(O)cc2)cc1-c1ccccc1`: the Potency entry is “inactive” and the cell number change was -18%. The corresponding values for `COC(=O)C1=CO[C@@H](C)[C@@H]2CN3CC[C@]4(C(=O)Nc5ccccc54)[C@@H]3C[C@H]12` are “inactive” and -15.3%. The corresponding values for `C=CCn1c(O)c(C(C)=NC2CCN(Cc3ccccc3)CC2)c(=O)[nH]c1=O` are “inactive” and 4.94%. Consider `O=c1[nH]c(=O)n(C2CCCCC2)c(O)c1C=NCCCn1ccnc1`, for which the Potency result is “inactive” and the cell number change was 17.5%. The corresponding values for `CCCCOC(=O)C1=C(N)OC2=C(C(=O)CCC2)[C@]12C(=O)N(C)c1ccccc12` are 5.17 µM (active) and -3.29%.

Take `CN1C2CCC1CC(OC(=O)c1cc(Cl)cc(Cl)c1)C2` (configuration not stated): the Potency is 23.1 µM (active). Consider `CCOC(=O)c1cccc(-[n+]2c(-c3ccccc3)cc(-c3ccccc3)cc2-c2ccccc2)c1`, for which the Potency is 13 µM (active) and the cell number change was -29.7%. The corresponding values for `COC(=O)C1=C(c2ccccc2OCc2ccccc2)C[C@@H]2CC[C@H]1N2C(=O)NCc1ccccc1` are “inactive” and -13.3%. In the same order, the values of `CC(=O)c1cc(C(C)=O)c(C)[n+](C)c1C` are “inactive” and 12.6%. In the same order, the values of `O=C1NC(=O)N(c2ccc3c(c2)OCO3)C(=O)/C1=C\c1ccsc1` are “inactive” and -1.9%. For `CC(=O)N1N=C2C3CCN(CC3)C2C1c1ccccc1` (configuration not stated), the Potency entry was “inactive” and the cell number change is 1.69%.

Consider `CN1C(=O)/C(=C\c2ccc(N3CCCCCC3)cc2)C(=O)NC1=S`, for which the Potency result was “inactive” and the cell number change was 9.11%.

As for `CC(=O)O[C@@H]1[C@H]2CC[C@@H]3[C@]1(C[C@@H](OC(C)=O)[C@@]1(O)C([C@@H]4O[C@@H]4C1(C)C)[C@]3(C)O)C[C@@]2(C)O` (some centres not stated), the Potency entry was “inactive” and the cell number change was -2.47%.

Consider `Cn1c(O)c(C=NC2CCN(Cc3ccccc3)CC2)c(=O)n(C)c1=O`, for which the Potency entry was “inactive” and the cell number change was found to be 0.664%. In the same order, the values of `CN1C(=O)C(Cc2cccs2)C(=O)N(C)C1=O` are “inactive” and 1.68%. In the same order, the values of `CCCCOC(=O)C1=C(N)OC2=C(C(=O)CC(C)(C)C2)[C@]12C(=O)N(C)c1ccccc12` are “inactive” and -14.5%. With `COc1ccc(C(=O)C2CCCN(Cc3ccc(C)s3)C2)c(OC)c1` (configuration not stated), the Potency entry was “inactive” and the cell number change is -6.83%. Consider `O=C(COc1ccccc1Cl)N1CCCC(N2CCN(c3ccc(F)cc3)CC2)C1` (configuration not stated), for which the Potency entry was “inactive” and the cell number change was -2.12%. Consider `COc1ccc(C(=O)NC(=S)N2C[C@H]3C[C@H](C2)c2cccc(=O)n2C3)cc1`, for which the Potency result was “inactive” and the cell number change was found to be 23%. In the same order, the values of `FC(F)(F)c1ccc(CNCCc2ccc3c(c2)OCO3)cc1` are “inactive” and 20.8%. In the same order, the values of `CC1(O)CCN2C(=O)CCc3cccc1c32` (configuration not stated) are “inactive” and -14.6%. Consider `COc1ccc(C(=O)C2CCCN(CCO)C2)c(C)c1` (configuration not stated), for which the Potency was 0.82 µM (active) and the cell number change is -6.32%.

Regarding `CN(C)C(=O)Oc1cccc(NC(=O)N2CCOCC2)c1`, the Potency entry is “inactive” and the cell number change was -25%. The corresponding values for `Cc1cc(OCC(=O)NCc2ccncc2)c2c3c(c(=O)oc2c1)CCC3` are “inactive” and -10.8%.

Take `CC(C)C12CN3CCN(CC(C3)/C1=N\O)C2`: the Potency is 6.51 µM (active) and the cell number change was -1.85%. The corresponding values for `CN(C(=O)CNC(=O)OCc1ccccc1)c1ccc(Br)cc1C(=O)c1ccccc1Cl` are “inactive” and 9.34%. In the same order, the values of `COc1ccc(C(=O)C23CN4CN(CN(C4)C2)C3)cc1` are “inactive” and 4.85%. The corresponding values for `O=C(Nc1ccc(Cl)c(Cl)c1)c1ccco1` are 14.6 µM (active) and 4.2%.

On to `O=C(c1cccc2ccccc12)C1CCCN(Cc2ccon2)C1` (configuration not stated), for which the Potency entry was “inactive” and the cell number change was 0.85%. Regarding `O=P(O)(O)Oc1ccccc1P(=O)(c1ccccc1)c1ccccc1`, the Potency entry is “inactive” and the cell number change is 13.5%. The corresponding values for `C=CCn1c(C)c(C=C2C(=O)NC(=O)NC2=O)c2ccccc21` are “inactive” and 5.7%. As for `CN1CCN(Cc2nc3ccccc3c(=O)[nH]2)CC1`, the Potency is 29.1 µM (active) and the cell number change was -23.1%.

For the compound `CN(Cc1ccccc1)C1CCCN(C(=O)COc2ccccc2Cl)C1` (configuration not stated), the Potency entry is “inactive” and the cell number change is 12%. With `CC12CN3CCN(CC(C3)/C1=N/NC(N)=O)C2`, the Potency result is “inactive” and the cell number change came to 0.944%. In the same order, the values of `CCCCc1nc2ccccc2c(=O)n1-c1ccccc1O` are “inactive” and -9.96%.

As for `C[C@]12CCC3[C@@H](CC[C@H]4C[C@@H](O)CC[C@]34C)C1CCC2=O` (some centres not stated), the Potency result was “inactive” and the cell number change is 15.3%. In the same order, the values of `O=C(Nc1ccc(Cl)cc1C(=O)c1ccccc1Cl)c1ccco1` are “inactive” and -6.61%. On to `COc1cc(/C=C2\C(=O)NC(=O)N(c3ccccc3)C2=O)cc(OC)c1OC`, for which the Potency is 0.731 µM (active). Take `COC1CCCCC1NCCc1ccccc1` (configuration not stated): the Potency entry is “inactive” and the cell number change is -9.24%. In the same order, the values of `CCN(CC)C(=O)c1ccc(NC(=O)COc2ccc(-c3nn(C)c(=O)c4ccccc34)cc2)cc1` are “inactive” and -2.38%. In the same order, the values of `COc1ccc(N2C(=O)NC(=O)/C(=C\c3ccccc3[N+](=O)[O-])C2=O)cc1` are “inactive” and -0.318%. For `Cc1cccc(-n2c(/C=C/c3ccc([N+](=O)[O-])o3)nc3ccccc3c2=O)c1`, the Potency was 5.17 µM (active) and the cell number change is 9.44%.

With `CSc1ccccc1C(=O)C1CCCN(Cc2cccc(C)n2)C1` (configuration not stated), the Potency result was “inactive” and the cell number change is 5.61%. In the same order, the values of `Cc1ccc2c(CN3CC=C(c4ccccc4)CC3)cc(=O)oc2c1C` are “inactive” and 0.524%.

Regarding `COC(=O)C1=C(c2ccc(OC(F)(F)F)cc2)C[C@@H]2CC[C@H]1N2C(=O)NCCOc1ccccc1Cl`, the Potency entry was “inactive”.

Regarding `CCN(CC)c1nc2c(C)cccn2c(=O)c1C=C1C(=O)NC(=O)NC1=O`, the Potency result was “inactive” and the cell number change is 3.76%.

`CCCCCCN=C(C)c1c(O)n(CCCC)c(=O)[nH]c1=O`: the Potency result was “inactive” and the cell number change is 0.489%. The corresponding values for `CCOC(=O)C1(CCc2ccccc2)CCN(Cc2csc(C(C)=O)c2)CC1` are “inactive” and 3.18%. In the same order, the values of `ClC(Cl)(Cl)c1ccccc1` are 0.58 µM (active) and 2.26%. In the case of `CCC1CCCCN1C(=O)Cn1c(=O)oc2ccccc21` (configuration not stated), the Potency is 1.46 µM (active). As to `O=C(Nc1ccc(Cl)cc1C(=O)c1ccccc1)c1ccco1`, the Potency entry is “inactive” and the cell number change turned out to be 16.6%. With `Cn1c(O)c(C=NC2CCN(Cc3ccccc3)CC2)c(=O)[nH]c1=O`, the Potency result was “inactive” and the cell number change was found to be -0.367%. In the same order, the values of `CN(C)C(=O)Oc1cccc(NC(=O)c2ccccc2C(F)(F)F)c1` are “inactive” and -0.228%.
